In PubChem BioAssay (EPA / NIEHS):
Results filed as inconclusive are left out. The source made the active and inactive calls. The calls were made as follows, unless noted: active = hit-call score of the fitted dose curve at least 0.9, where 1 is the maximum; inconclusive = response in the unintended direction; inactive = score below 0.9.

Key:
[1] = ATG_TCF_b_cat_CIS: Attagene CIS-FACTORIAL HepG2 Assay for human T-Cell-Factor with beta-catenin (TCF/b-cat) (AID 2282965; active = hit-call score of the fitted dose curve at least 0.9, where 1 is the maximum; inactive = score below 0.9); conditions: HepG2 TCF/beta-catenin cis-reporter transcription, actives raise or lower the signal
How it was run: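 Endogenous TCF/LEF activity read as reporter transcript level via RT-PCR and capillary electrophoresis fluorescence in transfected HepG2, 24 h exposure; gain or loss of signal fitted against DMSO controls.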

[2] = ATG_TGFb_CIS: Attagene CIS-FACTORIAL HepG2 Assay for human Transforming Growth Factor (TGF) (AID 2282967; active = hit-call score of the fitted dose curve at least 0.9, where 1 is the maximum; inactive = score below 0.9); conditions: HepG2 Attagene CIS TGFb reporter, mRNA transcription; actives raise or lower the signal
How it was run: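 Liver HepG2 line, cis-factorial reporter panel, 24 h dosing. Quantitation: RT-PCR products labeled with 6-FAM, cut with HpaI, resolved by capillary electrophoresis; DMSO-referenced bidirectional analysis.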

[3] = ATG_VDRE_CIS: Attagene CIS-FACTORIAL HepG2 Assay for human Vitamin D Receptor Element (VDRE) (AID 2282968; active = hit-call score of the fitted dose curve at least 0.9, where 1 is the maximum; inactive = score below 0.9); conditions: HepG2 VDRE cis-reporter transcription, actives raise or lower the signal
How it was run: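 Measures endogenous factor activity through cis-element-driven reporter transcripts in transiently transfected HepG2. Cells are treated 24 h; reporter mRNA is quantified by RT-PCR and capillary electrophoresis; fitting is bidirectional.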

[4] = biological target: Nuclear receptor subfamily 1 group I member 3 (Homo sapiens) (UniProt Q14994); test: ATG_CAR_TRANS: Attagene TRANS-FACTORIAL HepG2 Assay for human Constitutive Androstane Receptor (CAR) (AID 2282969); conditions: HepG2 Attagene TRANS-FACTORIAL CAR reporter;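 also: activators raise reporter mRNA above DMSO so AC50 marks induction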
How it was run: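 Signal is reporter mRNA induction relative to DMSO, measured 24 h after dosing by RT-PCR with fluorescent primer extension and capillary electrophoresis. Human HepG2 liver cells carried transiently transfected chimeric NR-Gal4/GAL4-UAS reporter constructs.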

[5] = biological target: Estrogen receptor (Homo sapiens) (UniProt P03372); test: ATG_ERa_TRANS: Attagene TRANS-FACTORIAL HepG2 Assay for human Estrogen Receptor alpha (ERa) (AID 2282970); conditions: HepG2 Attagene TRANS ERa GAL4 reporter, mRNA
How it was run: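 Reporter transcripts were measured 24 h after dosing by RT-PCR with fluorescent primer extension and capillary electrophoresis. The system is transiently transfected HepG2 expressing exogenous NR-Gal4 chimeras driving GAL4-UAS reporters; DMSO is the baseline.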

[6] = biological target: Bile acid receptor (Homo sapiens) (UniProt Q96RI1); test: ATG_FXR_TRANS: Attagene TRANS-FACTORIAL HepG2 Assay for Farnesoid X Receptor (FXR) (AID 2282979); conditions: HepG2 Attagene TRANS FXR-GAL4 reporter transcription;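 also: hits raise reporter mRNA above DMSO so AC50 marks FXR activation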
How it was run: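 Reporter transcripts from transfected HepG2 cells were measured 24 h after dosing, using RT-PCR with capillary electrophoresis of 6-FAM-labelled fragments. The read-out reflects activity of exogenous FXR-Gal4 chimera on GAL4-UAS units, with induction relative to DMSO.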

[7] = biological target: Oxysterols receptor LXR-beta (Homo sapiens) (UniProt P55055); test: ATG_LXRb_TRANS: Attagene TRANS-FACTORIAL HepG2 Assay for human Liver X Receptor beta (LXRb) (AID 2282981); conditions: HepG2 Attagene TRANS GAL4-LXRb reporter, mRNA
How it was run: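 After 24 h of chemical treatment, transfected HepG2 cells yield total RNA; reporter cDNA is PCR-amplified, FAM-labelled, HpaI-cut and run on capillary electrophoresis. Signal reflects chimeric LXRb-Gal4 activity on GAL4-UAS reporters.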

[8] = biological target: Hepatocyte nuclear factor 4-alpha (Homo sapiens) (UniProt P41235); test: ATG_HNF4a_TRANS: Attagene TRANS-FACTORIAL HepG2 Assay for human Hepatocyte Nuclear Factor 4 alpha (HNF4a) (AID 2282982); conditions: HepG2 HNF4a transactivation reporter, mRNA readout
How it was run: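 Multiplexed reporter assay: transfected HepG2, 24 h exposure, total RNA → oligo(dT) RT → PCR → 6-FAM extension → HpaI digest → CE fluorescence. DMSO = negative control.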

[9] = biological target: Transcriptional activator Myb (Homo sapiens) (UniProt P10242); test: ATG_Myb_CIS: Attagene CIS-FACTORIAL HepG2 Assay for human Myeloblastosis (Myb) Proto-Oncogene Transcription Factor (AID 2282986; active = hit-call score of the fitted dose curve at least 0.9, where 1 is the maximum; inactive = score below 0.9); conditions: HepG2 Attagene CIS-FACTORIAL Myb reporter transcription; actives raise or lower the signal
How it was run: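 HepG2 cells were transiently transfected with cis-regulated multiple reporter transcription units reflecting endogenous Myb activity, then exposed to compound for 24 hours. Reporter mRNA was measured by RT-PCR with capillary electrophoresis; bidirectional fitting versus DMSO baseline.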

[10] = ATG_TAL_CIS: Attagene CIS-FACTORIAL HepG2 Assay for human TAL Basal Promoter (AID 2282966; active = hit-call score of the fitted dose curve at least 0.9, where 1 is the maximum; inactive = score below 0.9;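 also: background control endpoint measuring basal TAL promoter reporter mRNA not a specific factor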); conditions: HepG2 Attagene cis-factorial TAL promoter reporter; actives raise or lower the signal
How it was run: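 Background-control endpoint: basal TAL promoter reporter transcripts in transiently transfected HepG2, measured 24 h after dosing. Read-out by RT-PCR with fluorescent primer extension and capillary electrophoresis; gain or loss of signal fitted relative to DMSO.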

[11] = ATG_M_19_TRANS: Attagene TRANS-FACTORIAL HepG2 Assay for M19 Transcription Factor (Internal Marker) (AID 2282974); conditions: HepG2 Attagene TRANS-FACTORIAL M19 internal marker reporter
How it was run: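 HepG2 cells transiently transfected with multiple GAL4-UAS reporter transcription units were exposed to chemicals for 24 h. Reporter mRNA was read by RT-PCR, 6-FAM primer extension, HpaI digestion and capillary electrophoresis; gain of signal fitted relative to DMSO.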

[12] = ATG_GAL4_TRANS: Attagene TRANS-FACTORIAL HepG2 Assay for GAL4 (Internal Marker) (AID 2282976); conditions: HepG2 Attagene TRANS GAL4 internal marker reporter
How it was run: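 In transfected human HepG2 liver cells dosed 24 h, GAL4 reporter mRNA serves as a baseline marker. Detection by RT-PCR with fluorescent capillary electrophoresis, activity fitted upward relative to DMSO.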

[13] = biological target: Glucocorticoid receptor (Homo sapiens) (UniProt P04150); test: ATG_GR_TRANS: Attagene TRANS-FACTORIAL HepG2 Assay for human Glucocorticoid Receptor (GR) (AID 2282978); conditions: HepG2 Attagene TRANS GR reporter, mRNA transcription;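 also: activators score as hits since higher reporter transcript over DMSO is fitted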
How it was run: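 HepG2 cells transiently transfected with multiplexed reporter units in which chimeric NR-GAL4 proteins drive GAL4-UAS reporters; 24 h compound exposure. Reporter mRNA measured by RT-PCR, 6-FAM labelling, HpaI digestion and capillary electrophoresis; gain-of-signal fitted versus DMSO.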

[14] = ATG_M_06_TRANS: Attagene TRANS-FACTORIAL HepG2 Assay for M06 Transcription Factor (Internal Marker) (AID 2282983); conditions: HepG2 Attagene TRANS M06 internal marker reporter
How it was run: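 Background-control reporter readout: after 24 h chemical exposure of transiently transfected HepG2 (GAL4-UAS reporter units), mRNA quantified by RT-PCR with fluorescent labeling and capillary electrophoresis. Gain-of-signal fitting against DMSO baseline.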

[15] = ATG_M_32_TRANS: Attagene TRANS-FACTORIAL HepG2 Assay for M32 Transcription Factor (Internal Marker) (AID 2282984); conditions: HepG2 Attagene TRANS M32 internal marker reporter
How it was run: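 Cell-based TRANS-format assay in HepG2: exogenous chimeric GAL4 reporter units transiently expressed, compounds applied 24 h. Reporter mRNA detected by RT-PCR plus capillary electrophoresis; this readout is an internal background marker.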

[16] = biological target: Oxysterols receptor LXR-alpha (Homo sapiens) (UniProt Q13133); test: ATG_LXRa_TRANS: Attagene TRANS-FACTORIAL HepG2 Assay for human Liver X Receptor alpha (LXRa) (AID 2282980); conditions: HepG2 Attagene TRANS reporter, LXRa transactivation
How it was run: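 Chemical-induced reporter mRNA measured by RT-PCR with fluorescent labelling and capillary electrophoresis after 24 h dosing of transiently transfected HepG2 cells expressing exogenous NR-Gal4 chimeras; increases scored against DMSO baseline.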

[17] = biological target: X-box-binding protein 1 (Homo sapiens) (UniProt P17861); test: ATG_Xbp1_CIS: Attagene CIS-FACTORIAL HepG2 Assay for human X-box Binding Protein 1 (XBP1) (AID 2282972; active = hit-call score of the fitted dose curve at least 0.9, where 1 is the maximum; inactive = score below 0.9); conditions: HepG2 XBP1 cis-element reporter, Attagene multiplex; actives raise or lower the signal
How it was run: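 Changes in reporter transcript abundance, read by RT-PCR and capillary electrophoresis, reflect endogenous transcription factor activity. Transfected HepG2 cells received compound for 24 hours; DMSO defined baseline for bidirectional analysis.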

[18] = biological target: Estrogen-related receptor gamma (Homo sapiens) (UniProt P62508); test: ATG_ERRg_TRANS: Attagene TRANS-FACTORIAL HepG2 Assay for human Estrogen-Related Receptor gamma (ERRg) (AID 2282977); conditions: HepG2 Attagene TRANS reporter, ERRg transactivation;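 also: hits increase reporter signal over DMSO so potencies reflect activators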
How it was run: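 Exogenous NR-Gal4 chimera activity was assessed in HepG2 cells bearing transfected GAL4-UAS reporters. After 24 h dosing, total RNA underwent RT-PCR, fluorescent primer extension and HpaI digestion before capillary electrophoresis, with gain of signal scored against DMSO.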

[19] = biological target: Nuclear receptor subfamily 4 group A member 2 (Homo sapiens) (UniProt P43354); test: ATG_NURR1_TRANS: Attagene TRANS-FACTORIAL HepG2 Assay for human Nuclear Receptor Related Protein 1 (NURR1) (AID 2282985); conditions: HepG2 Attagene TRANS reporter, mRNA readout
How it was run: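 Measures transcriptional activation by an exogenous NR-Gal4 chimera in transfected HepG2 liver cells. After 24 h, reporter RNA is reverse-transcribed, amplified and resolved by capillary electrophoresis; DMSO defines baseline.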

[20] = biological target: Steroid hormone receptor ERR1 (Homo sapiens) (UniProt P11474); test: ATG_ERRa_TRANS: Attagene TRANS-FACTORIAL HepG2 Assay for human Estrogen-Related Receptor alpha (ERRa) (AID 2282971); conditions: HepG2 Attagene TRANS reporter, ERRa transactivation
How it was run: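 Reporter transcripts from ERRa-Gal4 chimera activity measured in transiently transfected human HepG2 cells 24 hours after dosing, using RT-PCR with 6-FAM primer extension, HpaI digestion and capillary electrophoresis; DMSO is baseline.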

Chain of Nuclear receptor subfamily 1 group I member 3 (Homo sapiens) (Q14994 whole entry, looked up, the tested form may be a part): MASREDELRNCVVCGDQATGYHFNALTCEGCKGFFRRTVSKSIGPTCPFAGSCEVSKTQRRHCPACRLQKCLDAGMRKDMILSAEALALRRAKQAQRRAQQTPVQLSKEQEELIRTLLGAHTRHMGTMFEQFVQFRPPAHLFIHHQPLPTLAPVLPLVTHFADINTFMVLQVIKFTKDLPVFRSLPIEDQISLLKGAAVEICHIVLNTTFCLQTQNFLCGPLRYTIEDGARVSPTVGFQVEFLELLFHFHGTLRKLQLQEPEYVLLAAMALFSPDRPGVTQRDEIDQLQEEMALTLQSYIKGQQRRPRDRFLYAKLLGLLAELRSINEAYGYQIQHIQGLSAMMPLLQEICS
Chain of Hepatocyte nuclear factor 4-alpha (Homo sapiens) (P41235 whole entry, looked up): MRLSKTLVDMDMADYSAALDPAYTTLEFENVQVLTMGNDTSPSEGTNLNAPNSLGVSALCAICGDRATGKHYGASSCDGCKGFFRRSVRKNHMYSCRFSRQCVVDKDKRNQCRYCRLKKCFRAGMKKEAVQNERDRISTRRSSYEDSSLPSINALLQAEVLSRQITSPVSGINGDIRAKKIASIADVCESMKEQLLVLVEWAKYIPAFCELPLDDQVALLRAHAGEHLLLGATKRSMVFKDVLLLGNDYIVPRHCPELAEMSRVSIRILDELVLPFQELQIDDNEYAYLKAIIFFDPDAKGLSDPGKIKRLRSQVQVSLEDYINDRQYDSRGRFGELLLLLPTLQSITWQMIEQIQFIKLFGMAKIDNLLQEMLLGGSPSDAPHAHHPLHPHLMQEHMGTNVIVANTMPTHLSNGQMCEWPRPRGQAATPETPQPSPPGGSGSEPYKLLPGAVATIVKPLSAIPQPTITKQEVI
Chain of Bile acid receptor (Homo sapiens) (Q96RI1 whole entry, looked up, the tested form may be a part): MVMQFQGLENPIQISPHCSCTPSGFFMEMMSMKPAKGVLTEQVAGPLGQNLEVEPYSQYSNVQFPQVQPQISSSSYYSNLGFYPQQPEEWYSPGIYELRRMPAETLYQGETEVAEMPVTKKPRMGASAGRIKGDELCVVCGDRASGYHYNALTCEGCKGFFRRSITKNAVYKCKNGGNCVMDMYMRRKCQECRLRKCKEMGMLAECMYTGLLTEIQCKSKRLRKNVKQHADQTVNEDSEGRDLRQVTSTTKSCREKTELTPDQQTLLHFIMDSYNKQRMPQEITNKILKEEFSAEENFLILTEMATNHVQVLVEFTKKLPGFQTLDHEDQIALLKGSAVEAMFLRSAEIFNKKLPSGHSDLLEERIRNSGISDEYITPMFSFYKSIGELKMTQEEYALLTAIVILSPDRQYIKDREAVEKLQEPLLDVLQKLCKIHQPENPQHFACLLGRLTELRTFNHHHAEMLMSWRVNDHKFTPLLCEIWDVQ
Chain of Estrogen receptor (Homo sapiens) (P03372 whole entry, looked up, the tested form may be a part): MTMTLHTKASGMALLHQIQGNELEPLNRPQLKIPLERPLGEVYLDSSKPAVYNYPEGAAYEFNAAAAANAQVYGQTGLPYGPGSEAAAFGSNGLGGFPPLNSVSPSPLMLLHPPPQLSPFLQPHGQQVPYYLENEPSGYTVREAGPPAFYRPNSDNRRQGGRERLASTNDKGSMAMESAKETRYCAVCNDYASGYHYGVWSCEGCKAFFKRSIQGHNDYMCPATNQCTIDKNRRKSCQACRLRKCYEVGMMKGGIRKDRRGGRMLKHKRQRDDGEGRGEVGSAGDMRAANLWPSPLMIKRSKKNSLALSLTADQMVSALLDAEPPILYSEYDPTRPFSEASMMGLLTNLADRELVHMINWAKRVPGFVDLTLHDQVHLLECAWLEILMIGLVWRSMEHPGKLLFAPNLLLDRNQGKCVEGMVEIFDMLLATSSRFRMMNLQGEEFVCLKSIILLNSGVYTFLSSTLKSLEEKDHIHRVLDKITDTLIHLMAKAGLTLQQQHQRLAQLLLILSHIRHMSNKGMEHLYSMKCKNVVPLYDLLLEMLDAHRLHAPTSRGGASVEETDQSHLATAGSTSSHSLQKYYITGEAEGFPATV
Chain of Oxysterols receptor LXR-beta (Homo sapiens) (P55055 whole entry, looked up, the tested form may be a part): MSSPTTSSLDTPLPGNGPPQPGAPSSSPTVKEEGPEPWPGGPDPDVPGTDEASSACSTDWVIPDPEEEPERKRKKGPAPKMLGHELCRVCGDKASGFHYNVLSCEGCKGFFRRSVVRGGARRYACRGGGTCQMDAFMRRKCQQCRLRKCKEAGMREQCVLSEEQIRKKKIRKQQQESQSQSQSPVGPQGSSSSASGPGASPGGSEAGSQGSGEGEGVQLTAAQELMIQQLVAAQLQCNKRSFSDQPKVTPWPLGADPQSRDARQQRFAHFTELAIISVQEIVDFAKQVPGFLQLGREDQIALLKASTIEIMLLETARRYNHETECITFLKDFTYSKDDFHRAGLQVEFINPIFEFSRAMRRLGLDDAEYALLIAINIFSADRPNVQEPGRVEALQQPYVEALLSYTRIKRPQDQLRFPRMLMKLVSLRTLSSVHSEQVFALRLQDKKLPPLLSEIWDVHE
Chain of Transcriptional activator Myb (Homo sapiens) (P10242 whole entry, looked up): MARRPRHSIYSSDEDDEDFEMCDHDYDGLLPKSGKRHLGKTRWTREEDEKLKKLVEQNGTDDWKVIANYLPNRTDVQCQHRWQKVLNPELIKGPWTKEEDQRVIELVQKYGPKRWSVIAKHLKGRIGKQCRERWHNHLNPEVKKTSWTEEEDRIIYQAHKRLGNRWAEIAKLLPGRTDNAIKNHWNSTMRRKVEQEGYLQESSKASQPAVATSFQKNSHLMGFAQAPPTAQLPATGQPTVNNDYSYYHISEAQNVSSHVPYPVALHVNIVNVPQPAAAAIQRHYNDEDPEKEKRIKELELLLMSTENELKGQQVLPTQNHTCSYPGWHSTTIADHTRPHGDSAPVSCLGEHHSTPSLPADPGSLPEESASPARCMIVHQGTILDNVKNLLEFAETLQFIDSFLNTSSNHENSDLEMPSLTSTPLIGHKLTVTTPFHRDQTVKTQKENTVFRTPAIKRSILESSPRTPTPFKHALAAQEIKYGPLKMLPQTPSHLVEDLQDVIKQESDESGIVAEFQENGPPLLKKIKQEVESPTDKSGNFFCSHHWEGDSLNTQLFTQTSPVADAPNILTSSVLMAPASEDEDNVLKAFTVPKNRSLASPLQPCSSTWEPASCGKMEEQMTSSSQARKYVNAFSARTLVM
Chain of X-box-binding protein 1 (Homo sapiens) (P17861 whole entry, looked up): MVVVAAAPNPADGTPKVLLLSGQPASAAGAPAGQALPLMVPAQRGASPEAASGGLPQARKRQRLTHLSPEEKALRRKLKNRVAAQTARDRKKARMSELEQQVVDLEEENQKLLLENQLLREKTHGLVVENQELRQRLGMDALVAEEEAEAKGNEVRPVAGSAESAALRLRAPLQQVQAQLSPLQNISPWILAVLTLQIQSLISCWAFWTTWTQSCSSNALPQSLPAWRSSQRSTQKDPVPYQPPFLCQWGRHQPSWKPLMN
Chain of Glucocorticoid receptor (Homo sapiens) (P04150 whole entry, looked up, the tested form may be a part): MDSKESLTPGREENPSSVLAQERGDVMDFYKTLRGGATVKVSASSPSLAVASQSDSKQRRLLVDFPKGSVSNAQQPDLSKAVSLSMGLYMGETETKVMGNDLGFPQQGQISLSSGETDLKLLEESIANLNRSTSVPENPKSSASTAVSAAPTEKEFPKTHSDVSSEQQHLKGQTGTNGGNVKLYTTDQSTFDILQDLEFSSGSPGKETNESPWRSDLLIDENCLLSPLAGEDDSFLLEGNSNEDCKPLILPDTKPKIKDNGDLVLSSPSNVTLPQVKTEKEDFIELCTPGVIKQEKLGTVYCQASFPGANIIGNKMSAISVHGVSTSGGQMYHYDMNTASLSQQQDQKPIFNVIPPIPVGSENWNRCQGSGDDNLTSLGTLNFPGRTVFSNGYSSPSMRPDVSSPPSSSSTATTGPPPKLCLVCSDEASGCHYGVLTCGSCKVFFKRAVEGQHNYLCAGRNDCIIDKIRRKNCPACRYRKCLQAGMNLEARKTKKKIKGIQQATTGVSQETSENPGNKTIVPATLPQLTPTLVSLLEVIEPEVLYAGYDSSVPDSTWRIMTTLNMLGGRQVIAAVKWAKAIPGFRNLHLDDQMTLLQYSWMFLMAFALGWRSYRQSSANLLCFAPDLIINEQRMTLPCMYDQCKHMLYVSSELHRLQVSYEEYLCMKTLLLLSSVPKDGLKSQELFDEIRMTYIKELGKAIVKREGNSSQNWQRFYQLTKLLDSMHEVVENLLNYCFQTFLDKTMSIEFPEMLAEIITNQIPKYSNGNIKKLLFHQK
Chain of Nuclear receptor subfamily 4 group A member 2 (Homo sapiens) (P43354 whole entry, looked up, the tested form may be a part): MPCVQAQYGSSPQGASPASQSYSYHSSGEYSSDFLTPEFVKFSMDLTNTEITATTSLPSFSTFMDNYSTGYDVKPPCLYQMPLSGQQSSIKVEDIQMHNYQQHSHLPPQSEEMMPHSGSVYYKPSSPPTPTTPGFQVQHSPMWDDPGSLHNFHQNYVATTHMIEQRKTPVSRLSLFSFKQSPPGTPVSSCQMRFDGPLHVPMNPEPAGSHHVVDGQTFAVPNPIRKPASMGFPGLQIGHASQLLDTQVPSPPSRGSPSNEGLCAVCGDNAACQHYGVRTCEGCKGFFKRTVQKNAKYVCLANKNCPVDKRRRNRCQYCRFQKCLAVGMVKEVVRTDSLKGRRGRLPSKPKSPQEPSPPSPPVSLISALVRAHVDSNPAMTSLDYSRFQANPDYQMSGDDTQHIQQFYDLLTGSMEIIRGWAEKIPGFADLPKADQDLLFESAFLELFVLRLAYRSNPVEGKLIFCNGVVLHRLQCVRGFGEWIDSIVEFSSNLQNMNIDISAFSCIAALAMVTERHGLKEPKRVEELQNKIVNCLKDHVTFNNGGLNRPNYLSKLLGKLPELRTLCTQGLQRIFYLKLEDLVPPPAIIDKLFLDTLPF

CCN(CC)c1ccc(C=O)cc1
outcome [1]: inactive | outcome [2]: inactive | AC50 [3]: 163 µM (active) | outcome [4]: inactive | outcome [5]: inactive | outcome [6]: inactive | outcome [7]: inactive | outcome [8]: inactive | outcome [9]: inactive

Nc1cc([N+](=O)[O-])cc(Cl)c1O
outcome [1]: inactive | outcome [10]: inactive | outcome [3]: inactive | outcome [11]: inactive | outcome [12]: inactive | outcome [13]: inactive | outcome [14]: inactive | outcome [15]: inactive | outcome [9]: inactive

O=C(O)C(F)(F)C(F)(F)C(F)(F)OC(F)(C(F)(F)F)C(F)(F)F
AC50 [1]: 285 µM (active) | outcome [10]: inactive | outcome [2]: inactive | outcome [3]: inactive | outcome [11]: inactive | outcome [12]: inactive | outcome [13]: inactive | outcome [6]: inactive | outcome [16]: inactive | outcome [9]: inactive

Cc1ccc(O)c(-n2nc3ccccc3n2)c1
outcome [1]: inactive | outcome [10]: inactive | outcome [3]: inactive | outcome [4]: inactive | AC50 [5]: 13.4 µM (active) | outcome [17]: inactive | outcome [18]: inactive | outcome [13]: inactive | outcome [6]: inactive | outcome [16]: inactive | outcome [7]: inactive | outcome [15]: inactive | outcome [9]: inactive

O=C(c1ccccc1)c1ccc(O)cc1O
outcome [1]: inactive | outcome [10]: inactive | outcome [2]: inactive | outcome [4]: inactive | AC50 [5]: 1.33 µM (active) | outcome [17]: inactive | outcome [12]: inactive | outcome [13]: inactive | outcome [6]: inactive | outcome [16]: inactive | outcome [7]: inactive | outcome [8]: inactive | outcome [19]: inactive | outcome [9]: inactive

CC(=O)C=O
outcome [1]: inactive | outcome [10]: inactive | outcome [3]: inactive | outcome [17]: inactive | outcome [12]: inactive | outcome [13]: inactive | outcome [6]: inactive | outcome [16]: inactive | outcome [14]: inactive | outcome [9]: inactive

CCN(CC)c1ccc(N=Nc2ccccc2)cc1
outcome [1]: inactive | outcome [10]: inactive | AC50 [3]: 7.19 µM (active) | outcome [5]: inactive | outcome [17]: inactive | outcome [11]: inactive | outcome [13]: inactive | outcome [6]: inactive | outcome [16]: inactive | outcome [7]: inactive | outcome [8]: inactive | outcome [15]: inactive | outcome [19]: inactive | outcome [9]: inactive

CCCC(=O)OCC(COC(=O)CCC)OC(=O)CCC
AC50 [1]: 64 µM (active) | outcome [10]: inactive | outcome [3]: inactive | outcome [17]: inactive | outcome [12]: inactive | outcome [13]: inactive | outcome [6]: inactive | outcome [8]: inactive | outcome [14]: inactive | outcome [19]: inactive

OCC(O)CC(F)(F)C(F)(F)C(F)(F)C(F)(F)F (stereo unspecified)
outcome [1]: inactive | outcome [10]: inactive | outcome [3]: inactive | AC50 [5]: 70.8 µM (active) | outcome [20]: inactive | outcome [17]: inactive | outcome [13]: inactive | outcome [6]: inactive | outcome [14]: inactive

CCN(CC)c1ccc2c(c1)Oc1cc(N(CC)CC)ccc1C21OC(=O)c2ccccc21
AC50 [1]: 50 µM (active) | outcome [10]: inactive | AC50 [3]: 1.32 µM (active) | outcome [17]: inactive | outcome [12]: inactive | outcome [13]: inactive | outcome [6]: inactive | outcome [14]: inactive | outcome [15]: inactive | outcome [9]: inactive

Cc1ccc([N+](=O)[O-])c(C)c1
outcome [1]: inactive | outcome [10]: inactive | outcome [3]: inactive | outcome [4]: inactive | outcome [20]: inactive | outcome [18]: inactive | outcome [13]: inactive | outcome [6]: inactive | outcome [16]: inactive | outcome [8]: inactive | outcome [14]: inactive | outcome [19]: inactive | outcome [9]: inactive
